Sampled rows, rich in hits. Any-hit rate of the full collection: about 3.4%.
AmpC inh no detg: inhibitors of E. coli AmpC beta-lactamase without detergent | Potency, µM (top dose mostly 57.1 µM), for inactives: at the highest dose activity change, negative = inhibition, actives largely listed as inhibitors | 0.52% of 330,000 active | P00811 | AmpC nitrocefin hydrolysis, absorbance 480 nm, 0.0001% Triton;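 further: plate controls were no compound for no effect and no enzyme for full effect; nearly all actives have a fitted effect of over 20% in size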
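AmpC (5.3 nM in the dispensed reagent) in 20 mM phosphate pH 7.0 with 0.01% (detergent screen) or 0.0001% Triton X-100 was preincubated with compounds for 15 min at room temperature. Nitrocefin was then added from an 800 uM solution, and hydrolysis was followed at 480 nm.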
RE007 growth inh: less growth of the S. pombe RE007 Vpr strain; AID 651644; S. pombe RE007 Vpr strain, BacTiter-Glo ATP luminescence, 24 h; Potency, µM (titrated, usually from 92.2 µM), inactives show at the top dose activity change, negative = less growth, usual class: inhibitors; 0.21% of 360,000 active; active means well fitted falling curve with a large enough effect; inconclusive means small, poorly fitted or top-dose-only effect; inactive means no such curve, though single readings can be large or run the other way; further: nearly all actives have a fitted effect of over 50% in size
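Fission yeast RE007 carrying one integrated HIV-1 vpr copy, seeded at OD 0.01 in PMG+AL medium with 23 nL pinned compound. Grown 24 h at 30 degrees; viability read by BacTiter-Glo luminescence after 5 min.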
Sm TGR block: inhibitors of Schistosoma mansoni thioredoxin glutathione reductase; purified TGR, DTNB reduction, TNB absorbance 405 nm; Potency, µM (series often up to 114 µM), for inactives: top-dose activity change, negative = inhibition, usual class: inhibitors; 3% of 360,000 active; AID 485364; further: nearly all actives have a fitted effect of over 60% in size
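Kinetic colorimetric format: TGR-catalysed, NADPH-driven DTNB reduction monitored via TNB absorbance. Enzyme dispensed at 20 nM; compound exposure 15 min at room temperature before reaction start.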
AmpC detergent: inhibitors of E. coli AmpC beta-lactamase with detergent; P00811; AmpC hydrolysis of nitrocefin, absorbance 480 nm, 0.01% Triton; Potency, µM (series often up to 114 µM), inactives show top-dose activity change, negative = inhibition, actives largely listed as inhibitors; 0.041% of 370,000 active;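 further: 0% = no-compound wells and -100% = no-enzyme wells; nearly all actives have a fitted effect of over 25% in size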
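20 mM phosphate pH 7.0 + 0.01% (detergent screen) or 0.0001% Triton X-100; 5.3 nM AmpC reagent; cpd preinc 15 min RT; nitrocefin (800 uM stock) to start; A480 q20 s × 4 min; Activity was normalised to no-enzyme and no-compound control wells.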
FBPA Giardia inh: inhibitors of Giardia lamblia fructose-1,6-bisphosphate aldolase; purified Giardia FBPA; A8B2U2; AID 2451; 0.71% of 290,000 active; Potency, µM (doses to about 59.6 µM), for inactives: top-dose activity, negative = inhibition, actives largely listed as inhibitors; further: nearly all actives have a fitted effect of over 55% in size
Target sequence (A8B2U2 whole entry, looked up): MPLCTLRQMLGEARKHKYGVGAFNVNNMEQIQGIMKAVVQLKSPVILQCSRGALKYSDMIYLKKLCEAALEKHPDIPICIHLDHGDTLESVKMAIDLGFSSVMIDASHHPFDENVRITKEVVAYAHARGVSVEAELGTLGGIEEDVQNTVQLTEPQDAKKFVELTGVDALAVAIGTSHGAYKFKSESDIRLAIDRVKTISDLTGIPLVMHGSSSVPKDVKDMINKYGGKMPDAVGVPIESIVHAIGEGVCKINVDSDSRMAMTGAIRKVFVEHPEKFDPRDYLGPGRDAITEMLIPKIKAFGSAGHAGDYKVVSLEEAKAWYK
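Giardia FBPA (40 nM reagent) was preincubated 10 min at RT with compound (up to 57.5 uM final), then substrate plus GAPDH/TPI/NAD/arsenate coupling system with diaphorase/resazurin was added; resorufin fluorescence (525/598 nm) was read after 20 min.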
* marks the source's active call; other numbers are inactive results; ? = inconclusive; nt = no result shown; [ ] = remark or other dose. Unless noted, the call rests on the fitted dose curve; in most records, active means well fitted curve in the direction sought with a large enough effect; inconclusive means small, poorly fitted or top-dose-only effect, or another doubt; inactive means no such curve, though single readings can be large; an effect the other way counts as inactive or inconclusive. Unless noted, on the % scale 0 is the no-effect control and ±100 the full control effect; potency means the concentration at half of the fitted maximal effect.

SMILES | AmpC inh no detg | RE007 growth inh | Sm TGR block | AmpC detergent | FBPA Giardia inh
CCCSc1oc(-c2ccco2)nc1S(=O)(=O)c1ccc(C)cc1 | -11% | -15% | -31% | -2% | 1%
CS(=O)(=O)Nc1cccc(C2=NN(C(=O)c3ccccc3)C(c3cccs3)C2)c1 (centres undefined) | -14% | 2% | 9% | 7% | -6%
COc1ccc(C2=NN(C(=O)c3cccs3)C(c3ccccc3OC)C2)cc1OC (centres undefined) | -8% | 1% | 8% | 2% | -3%
C1=C(c2cn(-c3nc4ccccc4s3)nn2)CCCC1 | nt | -13% | nt | nt | nt
CCCNC(=O)CS(=O)Cc1nc(-c2ccccc2C)oc1C (centres undefined) | 0% | -17% | 50µM* | ? | 2%
COc1ccccc1CCNC(=O)C1CCC(=O)N(Cc2ccccc2OC)C1 (centres undefined) | 57% | -15% | 0% | 4% | nt
NS(=O)(=O)c1ccc(NC2=CC(=O)C(=O)c3ccccc32)cc1 | -40% | -27% | -22% | ? | 2.5µM*
CCCOc1ccc(C(O)(CCC)CCN2CCCCC2)cc1 (centres undefined) | -6% | -10% | 32µM* | ? | -2%
CCOc1ccccc1N(C)C(=O)c1cn(CC)c(=O)c2cc(OC)c(OC)cc12 | 42% | 0% | 2% | -3% | 10%
CC(C(=O)Nc1ccc(C(=O)O)c(O)c1)N1C(=O)/C(=C\c2ccco2)SC1=S (centres undefined) | -29% | -7% | 7.1µM* | -11% | nt
O=C(CSc1ccc2nnc(-c3ccncc3)n2n1)Nc1ccccc1F | -12% | 8% | -22% | -14% | 5%
O=C(Nc1nc2nc(-c3ccccc3)cc(=O)n2[nH]1)c1ccc(Cl)cc1 | nt | nt | -1% | -2% | nt
Cc1ccc2c(c1N)C(=O)c1ccccc1C2=O | -10% | -28% | -11% | -4% | nt
CC1=C(C(=O)Nc2ccccc2F)C(c2cccs2)NC(=S)N1 (centres undefined) | -24% | -29% | nt | 5% | -1%
Cc1ccc(/C=C/C(=O)OCC(=O)Nc2ccccc2Sc2ccccc2)cc1 | -15% | 0% | -2% | -7% | -2%
COc1ccc(C(=O)NC2CCN(CC(=O)Nc3c(C)cccc3C)CC2)cc1OC | -1% | 4% | 100µM* | -4% | -6%
Cc1cc(C)n2nc(S(=O)(=O)N(CC(C)C)CC(C)C)nc2n1 | 10µM* | 0% | 2% | ? | 1%
COc1ccc(-c2nn(-c3ccccc3)cc2C(=O)Nc2cccc(C(=O)O)c2)cc1[N+](=O)[O-] | 3.5µM* | 9% | 1% | -3% | -2%
N#C/C(=C\c1ccc(Sc2nc3ccccc3[nH]2)o1)c1ccccc1 | -39% | -7% | -25% | ? | -14%
COC(=O)C1=C(C(=O)OC)C(c2ccccc2O)c2sc(=O)[nH]c2S1 (centres undefined) | -23% | -18% | 40µM* | -13% | ?
Cc1nc(NC(=O)c2ccccc2)sc1C1(C)CC(c2ccccc2F)=NO1 (centres undefined) | -44% | 2% | ? | 4% | -11%
O=[N+]([O-])c1ccc(O)c(C(C#Cc2ccccc2)N2CCOCC2)c1 (centres undefined) | 8.9µM* | -10% | -7% | -3% | 9%
COC(=O)c1sccc1NC(=O)Nc1ccc(Cl)c(Cl)c1 | 0.16µM* | 2% | 5% | 3% | 1%
COc1ccc2[nH]c(C)c(C(=O)CN(C)CC3OCCO3)c2c1 | -9% | -16% | 25µM* | -8% | -9%
Cc1ccc2c(c1)Oc1ccc(NC(=O)CCCl)cc1C(=O)N2 | 20µM* | 10% | 0% | ? | -2%
CN(C)/C=C1\C(=O)ON=C1c1ccccc1 | -15% | 26% | 69% | 2% | 8%
Cc1c(Cl)cccc1NS(=O)(=O)c1cccc2nsnc12 | -38% | -5% | 0% | -6% | -2%
CC(=O)c1c(C)[nH]c(C(=O)NNC(=O)c2ccc(C)cc2)c1C | -20% | -7% | nt | nt | nt
COc1cccc(C(=O)Nc2cccc(C(=O)NC3=NN(c4c(Cl)cc(Cl)cc4Cl)C(=O)C3)c2)c1 | 18µM* | -4% | -2% | -13% | 22%

Screening results as filed in PubChem BioAssay.
